Each structure is given as a SMILES string. ± gives the standard deviation of the averaged measurements.

Assay [1] concerns DLD1. The experiment in a line: cell viability (CellTiter-Glo) relative to plate median (fraction of plate median); higher = more viable cells. Particulars: 5 µM; treatment time 24 h; reporter: 7TFP. In short, it runs like this: (§1)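 Luminescence, normalised well by well to the plate median, is tabulated as a mean of independent replicates. There were two replicates, run on colorectal cancer lines stably transduced with lentiviral TCF/Wnt firefly luciferase reporters and dosed with library compounds at a final 5 µM for 24 h. Readouts were firefly luciferase or CellTiterGlo on parallel plates.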
(In general: In ATP-based viability assays light output follows the ATP content of the culture.)

Assay [2] concerns HCT116. The description is as above. The following applies: 5 µM; treatment time 24 h; reporter: TCF4/Wnt. A digest of the protocol:
as §1

For assay [3], the system named is SW480. The assay is described as above. Particulars: 5 µM; treatment time 24 h; reporter: 7TFP. In short, it runs like this:
as §1

Assay [4] relates to DLD1. The experiment in a line: TCF/Wnt firefly luciferase reporter signal relative to plate median (fraction of plate median); higher = higher Wnt reporter signal. The following applies: 5 µM; treatment time 24 h; reporter: 7TFP. In short, it runs like this: as §1
A general note: Reporter assays use an easily measured gene product as a stand-in for the process of interest.

Assay [5] has as its system SW480. The assay is described as above. Particulars: 5 µM; treatment time 24 h; reporter: 7TFP. In short, it runs like this:
as §1

`CC(=O)O[C@@H]1CC2C(C)(C)[C@H](O)C=C[C@]2(C)C2CC[C@@]3(C)[C@H](c4ccoc4)OC(=O)C4OC43[C@@]21C` (stereo not given in full): the cell viability in assay [1] turned out to be 1.05 ± 0.064; in assay [2], 1.08 ± 0.092; in assay [3], 1.06 ± 0.028. Besides, the “TCF/Wnt firefly luciferase reporter signal” value in assay [4] amounted to 0.97 ± 0.042; in assay [5] it was 0.926 ± 0.1.
Taken in the same sequence, the figures for `COc1c(-c2ccccc2)oc2c(ccc3occc32)c1=O` were 1.03 ± 0.035, 1.09 ± 0.078, 1.03 ± 0.021, 1.09 ± 0.078 and 1.05 ± 0.014.
In the same order, the values of `Cn1c(=O)[nH]c2ncn(C)c2c1=O` are 0.987 ± 0.13, 1.04 ± 0.021, 1.02, 1.05 ± 0.13 and 1.02 ± 0.072.
Taken in the same sequence, the figures for `CC1Cc2ccccc2N1NC(=O)c1ccc(Cl)c(S(N)(=O)=O)c1` (stereo not given) were 1.01 ± 0.069, 1.1 ± 0.028, 1 ± 0.013, 0.967 ± 0.13 and 1.055 ± 0.0071.
Regarding `C=C(CC[C@@H](C(=O)O)[C@H]1CC[C@@]2(C)C3=C(CC[C@]12C)[C@@]1(C)CC[C@H](O)C(C)(C)[C@@H]1CC3)C(C)C` [Eburicoic acid], the cell viability worked out at 0.994 ± 0.052 in assay [1], 0.923 ± 0.15 in assay [2] and 1.01 ± 0.03 in assay [3]. Moreover, the “TCF/Wnt firefly luciferase reporter signal” value was found to be 0.878 ± 0.023 in assay [4] and 0.983 ± 0.013 in assay [5].
As to `C[N+](C)(C)C[C@H](O)CC(=O)[O-]`, the cell viability was determined as 0.964 ± 0.028 in assay [1], 0.976 ± 0.022 in assay [2] and 0.965 ± 0.014 in assay [3]. Also, the results for the “TCF/Wnt firefly luciferase reporter signal” value in assay [4] and in assay [5] were 0.921 ± 0.014 and 0.961 ± 0.069, respectively.
In the same order, the values of `C=C(C)[C@@H]1C[C@H](O)[C@]2(C(=O)O)CC[C@]3(C)[C@H](C[C@H]4OC(=O)C[C@@H](O)[C@]5(C)[C@@H]4[C@@]3(C)CC[C@H]5C(=C)C)[C@@H]12` [22alpha-hydroxychiisanogenin (11)] are 0.883 ± 0.21, 0.884 ± 0.14, 0.984 ± 0.094, 0.859 ± 0.2 and 0.922 ± 0.017.
In the same order, the values of `CCC(=O)O[C@]1(C(=O)CCl)[C@@H](C)C[C@H]2[C@@H]3CCC4=CC(=O)C=C[C@]4(C)[C@@]3(F)[C@@H](O)C[C@@]21C` are 1.03 ± 0.035, 0.9775 ± 0.0078, 1.01 ± 0.035, 0.896 ± 0.27 and 0.893 ± 0.027.
In the same order, the values of `NC(=O)N1c2ccccc2C=Cc2ccccc21` are 0.931 ± 0.098, 1.01 ± 0.029, 1.004 ± 0.0092, 1.05 ± 0.042 and 0.937 ± 0.17.
Turning to `Oc1ccc(O)cc1`, the cell viability in assay [1] is 0.839 ± 0.11; in assay [2] it was 0.856 ± 0.022; in assay [3], 0.959 ± 0.1. Besides, the “TCF/Wnt firefly luciferase reporter signal” value amounted to 1.14 ± 0.14 in assay [4] and 1.04 ± 0.2 in assay [5].
As for `NC1=NCCN1CC(=O)O`, the cell viability was 0.897 ± 0.036 in assay [1], 1.03 ± 0.072 in assay [2] and 0.976 ± 0.0014 in assay [3]. Besides, the results for the “TCF/Wnt firefly luciferase reporter signal” value in assay [4] and in assay [5] were 1.06 ± 0.094 and 0.985 ± 0.016, respectively.
In the same order, the values of `Cc1cc(O)cc(O)c1C(=O)O` are 1.03 ± 0.035, 1.07 ± 0.1, 1.03 ± 0.014, 1 ± 0.05 and 0.925 ± 0.039.
In the same order, the values of `C=CC(C)(O)CCC1C(=C)CC(O)C2C(C)(C)CCCC12C` (stereo not given) are 0.995 ± 0.0071, 0.865 ± 0.1, 0.996 ± 0.0057, 0.922 ± 0.15 and 0.927 ± 0.1.
In the same order, the values of `CC(=O)O[C@H]1C[C@@]2(C)[C@@H](C[C@@H](O)[C@H]3[C@@]4(C)CC[C@@H](O)[C@@H](C)[C@@H]4CC[C@@]32C)/C1=C(\CCC=C(C)C)C(=O)O` are 1.04 ± 0.05, 1 ± 0.054, 1.04 ± 0.028, 1.12 ± 0.05 and 1.06 ± 0.064.
Turning to `COc1cc(OC)c2c(OC)c(-c3ccc4c(c3)OCO4)c(=O)oc2c1`, the figures for the cell viability in assay [1], in assay [2] and in assay [3] were 1.04, 1.08 ± 0.05 and 1.01 ± 0.061, respectively. For the same molecule, the entries for the “TCF/Wnt firefly luciferase reporter signal” value in assay [4] and in assay [5] were 0.804 ± 0.36 and 0.867 ± 0.34, respectively.
Taken in the same sequence, the figures for `COc1cc(NS(C)(=O)=O)ccc1Nc1c2ccccc2nc2ccccc12` were 1.11 ± 0.14, 0.83 ± 0.09, 1.03 ± 0.035, 0.973 ± 0.053 and 0.841 ± 0.11.
In the case of `CC1=CC(=O)CC(C)(C)C1(O)/C=C/C(C)=C\C(=O)O` (mixture of isomers) [ABSCISIC ACID (cis,trans; )], the cell viability in assay [1] is 1.05 ± 0.021; in assay [2] it was 1.1 ± 0.021; in assay [3] it was 1.03 ± 0.064. In addition, the “TCF/Wnt firefly luciferase reporter signal” value in assay [4] is 1.08 ± 0.092; in assay [5], 1.18 ± 0.13.
For the molecule `COc1cc2oc3cc(OC)c(OC)c(CC=C(C)C)c3c(=O)c2c(O)c1CC=C(C)C`, the cell viability in assay [1] turned out to be 1.08 ± 0.16; in assay [2], 1 ± 0.078; in assay [3], 1.02 ± 0.054. For the same molecule, the “TCF/Wnt firefly luciferase reporter signal” value was 1.1 ± 0.19 in assay [4] and 0.968 ± 0.046 in assay [5].
For the molecule `CC(=O)OCC(=O)[C@H]1CC[C@H]2[C@@H]3CC=C4C[C@@H](O)CC[C@]4(C)[C@H]3CC[C@]12C`, the cell viability in assay [1] came to 1.04 ± 0.05; in assay [2] it was 1.03 ± 0.057; in assay [3], 1.04 ± 0.028. Further, the “TCF/Wnt firefly luciferase reporter signal” value in assay [4] came to 1.01 ± 0.13; in assay [5], 0.975 ± 0.064.
`CC(C)CCCC(C)C1CCC2C3CCC4CCCCC4(C)C3CCC12C` (stereo not given): the cell viability in assay [1] stood at 1; in assay [2] it was 0.997 ± 0.033; in assay [3], 0.9585 ± 0.00071. In addition, the “TCF/Wnt firefly luciferase reporter signal” value in assay [4] is 0.94 ± 0.042; in assay [5] it was 1.02 ± 0.014.
For the molecule `COc1cc(O)c(C(C)=O)c(OC)c1`, the values for the cell viability in assay [1], in assay [2] and in assay [3] were 1.12 ± 0.11, 1.03 ± 0.059 and 1.055 ± 0.0071, respectively. Also, the “TCF/Wnt firefly luciferase reporter signal” value in assay [4] stood at 0.978 ± 0.19; in assay [5], 0.983 ± 0.11.
In the same order, the values of `COc1ccc(C(Cl)=C(c2ccc(OC)cc2)c2ccc(OC)cc2)cc1` are 1.01 ± 0.044, 1.12 ± 0.05, 0.978 ± 0.032, 0.915 ± 0.19 and 0.877 ± 0.17.
As to `COc1cc(O)c2c(c1)C(=O)c1cc3c(c(OC)c1C2=O)[C@@H]1CCO[C@@H]1O3` [Aversin], the results for the cell viability in assay [1], in assay [2] and in assay [3] were 1.24 ± 0.17, 1.18 ± 0.021 and 1.12 ± 0.021, respectively. Moreover, the “TCF/Wnt firefly luciferase reporter signal” value worked out at 0.95 ± 0.059 in assay [4] and 1.02 ± 0.16 in assay [5].
With `CCCCCCNC(=O)n1cc(F)c(=O)[nH]c1=O`, the cell viability in assay [1] came to 1.06 ± 0.042; in assay [2], 0.925 ± 0.13; in assay [3], 1.04 ± 0.014. Besides, the “TCF/Wnt firefly luciferase reporter signal” value amounted to 0.971 ± 0.13 in assay [4] and 1.08 ± 0.078 in assay [5].
In the case of `CCC1(C)OC(=O)N(C)C1=O` (stereo not given), the figures for the cell viability in assay [1], in assay [2] and in assay [3] were 1.04 ± 0.014, 0.873 ± 0.078 and 0.908 ± 0.0028, respectively. The “TCF/Wnt firefly luciferase reporter signal” value in assay [4] was 0.965 ± 0.0085; in assay [5] it was 0.956 ± 0.076.
In the same order, the values of `CCN(CC)C(=O)c1cccc(C)c1` are 0.954 ± 0.041, 1.01 ± 0.05, 0.991 ± 0.028, 1.03 ± 0.079 and 0.923 ± 0.061.
On to `O=c1[nH]c(=O)n([C@H]2C[C@H](O)[C@@H](CO)O2)cc1C(F)(F)F`, for which the cell viability in assay [1] stood at 1.07 ± 0.042; in assay [2] it was 1.03 ± 0.05; in assay [3], 1.03 ± 0.014. Also, the “TCF/Wnt firefly luciferase reporter signal” value is 0.818 ± 0.16 in assay [4] and 0.886 ± 0.013 in assay [5].
Taken in the same sequence, the figures for `CC(=O)O[C@]1(C(C)=O)CC[C@H]2[C@@H]3C=C(Cl)C4=CC(=O)[C@@H]5C[C@@H]5[C@]4(C)[C@H]3CC[C@@]21C` were 1 ± 0.035, 0.96 ± 0.086, 0.948 ± 0.0028, 0.81 ± 0.052 and 0.923 ± 0.22.

The values above are taken from the supplement of paper PMC6522484.
